Active and inactive are the calls of the source. Rule for the calls: active = hit-call score of the fitted dose curve at least 0.9, where 1 is the maximum; inactive = score below 0.9.

Chain of Aryl hydrocarbon receptor (Homo sapiens) (P35869 whole entry, looked up): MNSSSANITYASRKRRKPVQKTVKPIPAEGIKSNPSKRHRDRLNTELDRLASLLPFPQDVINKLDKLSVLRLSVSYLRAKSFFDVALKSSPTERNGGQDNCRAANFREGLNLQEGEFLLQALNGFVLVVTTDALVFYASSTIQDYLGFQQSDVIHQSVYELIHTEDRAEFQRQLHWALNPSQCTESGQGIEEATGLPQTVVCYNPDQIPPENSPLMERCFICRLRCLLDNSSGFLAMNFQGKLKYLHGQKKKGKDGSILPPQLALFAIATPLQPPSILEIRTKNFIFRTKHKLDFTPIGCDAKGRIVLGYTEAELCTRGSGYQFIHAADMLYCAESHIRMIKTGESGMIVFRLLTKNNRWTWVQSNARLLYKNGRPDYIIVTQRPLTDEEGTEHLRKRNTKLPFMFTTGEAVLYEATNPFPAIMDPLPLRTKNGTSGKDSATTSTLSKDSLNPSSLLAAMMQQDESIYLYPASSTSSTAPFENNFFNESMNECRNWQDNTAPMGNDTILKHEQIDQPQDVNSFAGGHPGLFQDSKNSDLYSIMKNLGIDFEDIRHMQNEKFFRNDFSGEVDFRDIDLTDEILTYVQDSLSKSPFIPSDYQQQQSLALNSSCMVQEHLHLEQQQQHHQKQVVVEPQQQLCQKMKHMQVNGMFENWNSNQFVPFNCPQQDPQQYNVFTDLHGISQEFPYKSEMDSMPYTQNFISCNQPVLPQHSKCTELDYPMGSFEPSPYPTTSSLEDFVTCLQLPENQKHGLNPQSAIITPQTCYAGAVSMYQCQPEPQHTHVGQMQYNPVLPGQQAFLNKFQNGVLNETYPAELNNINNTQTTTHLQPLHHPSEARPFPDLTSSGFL

This assay has as its target Aryl hydrocarbon receptor (Homo sapiens) (UniProt P35869). The experiment in a line: ATG_Ahr_CIS: Attagene CIS-FACTORIAL HepG2 Assay for human Aryl Hydrocarbon Receptor (Ahr) (AID 2282930). The following applies: HepG2 AhR cis-factorial reporter transcription; actives raise or lower the signal. As to the method: ATG_CIS is a cell-based, multiplexed-readout assay that uses HepG2, a human liver cell line, with measurements taken at 24 hours after chemical dosing in a 24-well plate.ATG_Ahr_CIS is one of 52 assay component(s) measured or calculated from the ATG_CIS assay. It is designed to make measurements of mRNA induction, a form of inducible reporter, as detected with fluorescence intensity signals by Reverse transcription polymerase chain reaction (RT-PCR) and Capillary electrophoresis technology.Data from the assay component ATG_Ahr_CIS was analyzed into 1 assay endpoint. This assay endpoint, ATG_Ahr_CIS, was analyzed with bidirectional fitting relative to DMSO as the negative control and baseline of activity. Using a type of inducible reporter, measures of mRNA for gain or loss-of-signal activity can be used to understand the reporter gene at the transcription factor-level as they relate to the gene AHR. Furthermore, this assay endpoint can be referred to as a primary readout, because this assay has produced multiple assay endpoints where this one serves a reporter gene function. To generalize the intended target to other relatable targets, this assay endpoint is annotated to the dna binding intended target family, where the subfamily is basic helix-loop-helix protein.
Human liver HepG2 cells are transiently transfected with multiple reporter transcription units (MRTUs) in 6-well plates using FuGene 6 reagent (Roche; 3 ml FuGene/1 mg DNA). The MRTU constructs are regulated by a cis-regulating element (promoter). […] A major difference between the CIS and TRANS system is that in CIS activities of endogenous TFs are measured, whereas the TRANS assay evaluates changes in activities of exogenous, chimeric NR-Gal4 proteins. […] At the end of 24 hour incubation, total RNA was isolated using TriZol reagent (Invitrogen). The isolated RNA is then reverse-transcribed using oligo(dT) primer and Mo-MLV reverse transcriptase (Invitrogen) with DNAse I (Ambion) treatment for 30 min. The one-tenth of the produced cDNA was amplified by PCR using Taq DNA polymerase (Invitrogen) and two reporter sequence-specific primers. The PCR products were fluorescently labeled by primer extension with 6-arboxyfluorescein (6-FAM) 5'-labeled reporter sequence-specific primer (2 min at 95 C, 20 s at 68 C and 10 min at 72 C) and these products were digested with 5U of HpaI (New England Biolabs) for 2h at 37 C. […] The raw capillary electrophoresis data was processed using Attagraph software (Attagene).
Take `O=C1c2cccc(O)c2C(=O)c2c(O)cc(CO)cc21`: the molecule was classed as inactive. `C=CC(C)(CCC=C(C)C)OC(=O)C(C)C` (stereo not given): the molecule was called inactive.

Take `N#[N+]c1ccc2c(S(=O)(=O)[O-])cccc2c1O`: the result was inactive. The same measure, in the same setting: next, `CCCCCCCCCCc1ccccc1`: “inactive”; `CCCCCCCCCCCSCC(=O)O`: “inactive”. As to `COCCOCCOCCOCCOC`, the result was inactive. Still for that read-out and setting: then `CC(C)(c1cc(Br)c(OCCO)c(Br)c1)c1cc(Br)c(OCCO)c(Br)c1`, with “inactive”. Still for that read-out and setting: next, `CC(=O)CC(N)=O`: “inactive”; `c1ccc(-c2ccccn2)nc1`: “inactive”.

As for `O=C(Nc1ccccc1)c1ccccc1O`, the AC50 is 19.1 µM (active).

Regarding `Nc1ccc(N)c(Cl)c1`, the AC50 is 1.99 µM (active). Turning to `CC(=O)Oc1ccc(C(C)=O)cc1`, the molecule was called inactive. With `O=c1c2ccccc2nnn1CCl`, the result was inactive.

For `Cc1ccc2c(c1)C(=O)c1ccccc1C2=O`, the AC50 is 9.39 µM (active). As for `CCCCCCOc1cc(C)c(O)c(C)c1C`, the molecule was classed as inactive.

As for `O=C(c1ccc(O)cc1)c1ccc(O)cc1O`, the molecule was called inactive. For `C=C(C)C(=O)OCCOc1ccccc1`, the molecule was called inactive. The same measure, in the same setting: next, `C=CC(=O)OCCOC1C2CCC1C1CC=CC12` (stereo not given): “inactive”; `CCCCCCCCCCCCCCCC[N+](C)(C)CC`: “inactive”. Take `O=C1CCCC1`: the call was inactive.

In the case of `O=C(C=Cc1ccccc1)OCc1ccccc1`, the molecule was classed as inactive. The same measure, in the same setting: next, `CC(=O)OC1C2(C)CCC(C2)C1(C)C` (stereo not given): “inactive”. Same read-out and setting: next, `C=CC(=O)OCCC(=O)O`: “inactive”; `OCCNCc1ccccc1`: “inactive”. Same read-out and setting: next, `COC(=O)/C=C\C(=O)O`: “inactive”; `Nc1ccc2cc3ccccc3cc2c1`: “inactive”. Consider `O=C(O)c1cc2ccccc2nc1C(=O)O`, for which the AC50 was 41.1 µM (active). On to `COC(=O)c1cc(Cl)ccc1[N+](=O)[O-]`, for which the result was inactive.

As to `CCCCCCCOC(=O)CCC`, the molecule was called inactive. Consider `O=C(O)c1cc(Cl)cc([N+](=O)[O-])c1Cl`, for which the molecule was called inactive.

Turning to `c1c[nH]cn1`, the molecule was classed as inactive. Regarding `CC(=O)OCC(C)OC(C)=O` (stereo not given), the outcome was inactive.

Take `N[C@H]1C(O)O[C@H](CO)[C@H](O)[C@@H]1O` (stereo not given in full): the molecule was called inactive.

In the case of `CC(=O)C=CC1C(C)=CCC(C)C1(C)C` (stereo not given), the outcome was inactive. In the case of `CCC(=O)Oc1ccc(/C(CC)=C(\CC)c2ccc(OC(=O)CC)cc2)cc1`, the call was inactive. The same measure, in the same setting: then `CCOc1nc(F)cc2nc(S(=O)(=O)Nc3c(Cl)cccc3C(=O)OC)nn12`, with “inactive”. As for `O=C(Nc1cccc(C(F)(F)F)c1)c1cc(Br)cc(Br)c1O`, the result was inactive.

Consider `CCCCCCCCCCC=CC#N`, for which the call was inactive.

For the molecule `CCOc1ccc(N)c([N+](=O)[O-])c1`, the molecule was classed as inactive. On to `CC(CC=O)CCCC(C)(C)O` (stereo not given), for which the outcome was inactive.

The record behind these values is PubChem BioAssay (EPA / NIEHS).
